Consider five compounds from PubChem BioAssay (NCI).

Compounds without any hit were thinned out: in the full panel of roughly 83,000, 20% have a hit.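 Method: cells in 96-well plates; compound added at one concentration; 48 h incubation; percent growth measured; values under 10 scored active.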 Values without a mark were called inactive. The source made the active and inactive calls.

In this experiment the test system is HL-60(TB) leukemia. Nature of the experiment: NCI-60 one-dose screen, 48 h (100 = growth as untreated, 0 = no growth, -100 = all killed). To be noted: 10 µM unless noted.
Regarding `C/C=C\COc1cc(C)c(Cl)cc1Cl`, the growth is 105%.

Regarding `Cc1ccc(-n2c(=S)[nH]c3sc4c(c3c2=O)CCC(=O)C4)cc1`, the growth is 4.93% (active).

In the case of `CSc1ccc(/C=C2\C=C(CC(=O)NCc3ccc(C(=O)c4ccccc4)cc3)c3cc(F)ccc32)cc1`, the growth was -30.3% (active).

`CCOC(=O)Nc1ccc(-c2nc(-c3cccc(OC)c3)c(-c3ccnc(Br)c3)[nH]2)cc1`: the growth is -18.7% (active). Take `O=C(O)C1C(c2ccccc2)c2ccccc2C(O)C1CO` (stereo not given): the growth was 102%.
